From PubChem BioAssay (EPA / NIEHS)
Records with an inconclusive call do not appear. Active and inactive are the calls of the source. Rule for the calls, unless noted: active = hit-call score of the fitted dose curve at least 0.9, where 1 is the maximum; inactive = score below 0.9.

Assays:
[1] = biological target: Glucocorticoid receptor (Homo sapiens) (UniProt P04150); assay: ATG_GR_TRANS: Attagene TRANS-FACTORIAL HepG2 Assay for human Glucocorticoid Receptor (GR) (AID 2282978; active = hit-call score of the fitted dose curve at least 0.9, where 1 is the maximum;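 note: activators score as hits since higher reporter transcript over DMSO is fitted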); conditions: HepG2 Attagene TRANS GR reporter, mRNA transcription
Method in brief: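 After 24 h incubation with test chemical, transfected HepG2 cells were lysed for RNA; reporter cDNA was amplified, FAM-labelled, HpaI-digested and sized on a capillary analyser. Signal gain relative to DMSO was scored.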

[2] = biological target: Oxysterols receptor LXR-alpha (Homo sapiens) (UniProt Q13133); assay: ATG_LXRa_TRANS: Attagene TRANS-FACTORIAL HepG2 Assay for human Liver X Receptor alpha (LXRa) (AID 2282980; active = hit-call score of the fitted dose curve at least 0.9, where 1 is the maximum); conditions: HepG2 Attagene TRANS reporter, LXRa transactivation
Method in brief: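 In this multiplexed TRANS system, compounds act on HepG2 cells carrying GAL4-UAS reporter units and a receptor-GAL4 fusion for 24 h. Induced reporter RNA is amplified, fluorescently labelled and sized by capillary electrophoresis, with DMSO as baseline.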

[3] = biological target: Hepatocyte nuclear factor 4-alpha (Homo sapiens) (UniProt P41235); assay: ATG_HNF4a_TRANS: Attagene TRANS-FACTORIAL HepG2 Assay for human Hepatocyte Nuclear Factor 4 alpha (HNF4a) (AID 2282982; active = hit-call score of the fitted dose curve at least 0.9, where 1 is the maximum); conditions: HepG2 HNF4a transactivation reporter, mRNA readout
Method in brief: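 Cells used were human HepG2, transiently carrying GAL4-UAS reporter units read out against exogenous NR-GAL4 chimeras. Reporter transcript levels after 24 h dosing were quantified by fluorescent RT-PCR and capillary electrophoresis.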

[4] = ATG_M_32_TRANS: Attagene TRANS-FACTORIAL HepG2 Assay for M32 Transcription Factor (Internal Marker) (AID 2282984; active = hit-call score of the fitted dose curve at least 0.9, where 1 is the maximum;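 note: transcript level of a background control reporter unit measured by RT-PCR and capillary electrophoresis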); conditions: HepG2 Attagene TRANS M32 internal marker reporter
Method in brief: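 Human hepatoma HepG2, transient MRTU transfection, 24 h treatment. RNA → RT-PCR → fluorescent primer extension → HpaI digest (2 h, 37 C) → CE. Positive-direction fit vs DMSO.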

[5] = biological target: Nuclear receptor subfamily 4 group A member 2 (Homo sapiens) (UniProt P43354); assay: ATG_NURR1_TRANS: Attagene TRANS-FACTORIAL HepG2 Assay for human Nuclear Receptor Related Protein 1 (NURR1) (AID 2282985; active = hit-call score of the fitted dose curve at least 0.9, where 1 is the maximum); conditions: HepG2 Attagene TRANS reporter, mRNA readout
Method in brief: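 After 24 h chemical dosing, total RNA from transiently transfected HepG2 cells was reverse-transcribed and reporter cDNA PCR-amplified, FAM-labelled and analysed by capillary electrophoresis. Activity fitted in positive direction, DMSO as negative control.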

[6] = biological target: Transcriptional activator Myb (Homo sapiens) (UniProt P10242); assay: ATG_Myb_CIS: Attagene CIS-FACTORIAL HepG2 Assay for human Myeloblastosis (Myb) Proto-Oncogene Transcription Factor (AID 2282986); conditions: HepG2 Attagene CIS-FACTORIAL Myb reporter transcription; actives raise or lower the signal
Method in brief: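 After 24 h of compound dosing, total RNA from transfected HepG2 cells is reverse-transcribed and the reporter sequences amplified, labeled and separated by capillary electrophoresis. Values come from bidirectional fitting against DMSO.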

[7] = ATG_NFI_CIS: Attagene CIS-FACTORIAL HepG2 Assay for human Nuclear Factor I (NFI) (AID 2282989); conditions: HepG2 cis-regulatory reporter, NFI response element transcription; actives raise or lower the signal
Method in brief: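 Reporter transcription driven by endogenous transcription factors in HepG2 cells; 24 h treatment. Quantitation by labelled RT-PCR fragments on capillary electrophoresis, gain- or loss-of-signal relative to DMSO.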

[8] = biological target: Myc proto-oncogene protein (Homo sapiens) (UniProt P01106); assay: ATG_Myc_CIS: Attagene CIS-FACTORIAL HepG2 Assay for human Myelocytomatosis (Myc) Proto-Oncogene Transcription Factor (AID 2282990); conditions: HepG2, Attagene cis-reporter transcription factor activity; actives raise or lower the signal
Method in brief: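 HepG2 cells transiently transfected with multiple cis-promoter-driven reporter transcription units, so endogenous TF activity is read. After 24 h compound exposure, reporter mRNA was quantified by RT-PCR, 6-FAM labelling, HpaI digestion and capillary electrophoresis; bidirectional fit versus DMSO.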

[9] = ATG_NF_kB_CIS: Attagene CIS-FACTORIAL HepG2 Assay for human Nuclear Factor Kappa B (NF-kB) (AID 2282991); conditions: HepG2 Attagene cis-factorial NF-kB reporter mRNA; actives raise or lower the signal
Method in brief: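 Fluorescence of labelled RT-PCR products separated by capillary electrophoresis gives reporter mRNA levels from transfected HepG2 cells exposed 24 h; values are fitted in both directions relative to DMSO.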

[10] = ATG_NRF2_ARE_CIS: Attagene CIS-FACTORIAL HepG2 Assay for human Nuclear Factor Erythroid 2 Related Factor 2 (NFR2) response to Antioxidant Response Elements (ARE) (AID 2282992); conditions: HepG2 Attagene ARE/NRF2 reporter, transcription factor activity; actives raise or lower the signal
Method in brief: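 Transient MRTU transfection of HepG2; 24 h compound exposure; TriZol RNA, RT with oligo(dT), PCR, 6-FAM primer extension, HpaI cut, CE. Bidirectional fit vs DMSO.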

[11] = ATG_Oct_MLP_CIS: Attagene CIS-FACTORIAL HepG2 Assay for human Octamer-Binding Transcription Factor (Oct) (AID 2282993); conditions: HepG2 Attagene cis-factorial Oct reporter, mRNA; actives raise or lower the signal
Method in brief: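 Transfected HepG2 cells, 24 h treatment. Reporter mRNA quantified by RT-PCR–capillary electrophoresis; bidirectional fitting against DMSO.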

[12] = biological target: Cellular tumor antigen p53 (Homo sapiens) (UniProt P04637); assay: ATG_p53_CIS: Attagene CIS-FACTORIAL HepG2 Assay for human p53 Transcription Factor (AID 2282994); conditions: HepG2 p53 cis-element reporter, Attagene mRNA; actives raise or lower the signal
Method in brief: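 HepG2, transient MRTU transfection (cis promoter elements, endogenous TFs); 24 h dosing; RNA isolation, RT-PCR, 6-FAM primer extension, HpaI digest, CE fluorescence; bidirectional fit vs DMSO.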

[13] = BSK_3C_TissueFactor: BioMAP Diversity Plus: 3C Assay for Tissue Factor Biomarker Activity (AID 2282997); conditions: BioMAP 3C HUVEC, tissue factor biomarker readout; actives raise or lower the signal
Method in brief: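 Endothelial monolayers (human umbilical vein, primary) are dosed, incubated 24 h, and assayed for Tissue Factor by ELISA; DMSO serves as negative control for bidirectional fitting.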

[14] = BSK_3C_uPAR: BioMAP Diversity Plus: 3C Assay for Urokinase-type plasminogen activator receptor (uPAR) Biomarker Activity (AID 2282998); conditions: BioMAP 3C HUVEC, uPAR biomarker ELISA; actives raise or lower the signal
Method in brief: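 Readout: ELISA for surface uPAR. System: human umbilical vein endothelial primary cells, 24 h after chemical exposure. Analysis: bidirectional fit, DMSO baseline.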

[15] = BSK_3C_VCAM1: BioMAP Diversity Plus: 3C Assay for Vascular cell adhesion molecule 1 (VCAM1) Biomarker Activity (AID 2282999); conditions: BioMAP 3C HUVEC, VCAM1 ELISA, cytokine-stimulated; actives raise or lower the signal
Method in brief: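 Human umbilical vein endothelial cells were dosed with compound for 24 h, after which cell-surface VCAM-1 was quantified by ELISA. Bidirectional curve fitting used DMSO as negative control and activity baseline.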

[16] = BSK_4H_Eotaxin3: BioMAP Diversity Plus: 4H Assay for Eotaxin 3 Biomarker Activity (AID 2283000); conditions: primary human endothelial cells (HUVEC); actives raise or lower the signal
Method in brief: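 ELISA quantitation of CCL26 (Eotaxin-3) protein from chemically dosed human vascular endothelial cells at 24 h; increases and decreases both scored relative to DMSO-treated baseline.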

[17] = biological target: Bile acid receptor (Homo sapiens) (UniProt Q96RI1); assay: ATG_FXR_TRANS: Attagene TRANS-FACTORIAL HepG2 Assay for Farnesoid X Receptor (FXR) (AID 2282979; active = hit-call score of the fitted dose curve at least 0.9, where 1 is the maximum;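 note: hits raise reporter mRNA above DMSO so AC50 marks FXR activation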); conditions: HepG2 Attagene TRANS FXR-GAL4 reporter transcription
Method in brief: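 After 24 h chemical treatment of transfected HepG2 cells, GAL4-UAS reporter transcripts driven by an exogenous FXR-GAL4 fusion were measured by RT-PCR and capillary electrophoresis. Increases over DMSO were fitted.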

[18] = biological target: Nuclear respiratory factor 1 (Homo sapiens) (UniProt Q16656); assay: ATG_NRF1_CIS: Attagene CIS-FACTORIAL HepG2 Assay for human Nuclear Respiratory Factor 1 (NRF1) Orphan Gene (AID 2282987); conditions: HepG2 NRF1 cis-element reporter, Attagene multiplex; actives raise or lower the signal
Method in brief: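 Measured: fluorescent reporter-specific RT-PCR products from transfected HepG2 cells, separated by capillary electrophoresis. Exposure lasted 24 h. Analysis used bidirectional curve fitting with DMSO as negative control.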

[19] = ATG_M_06_TRANS: Attagene TRANS-FACTORIAL HepG2 Assay for M06 Transcription Factor (Internal Marker) (AID 2282983; active = hit-call score of the fitted dose curve at least 0.9, where 1 is the maximum); conditions: HepG2 Attagene TRANS M06 internal marker reporter
Method in brief: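 Internal-marker background readout from a multiplexed TRANS reporter system in HepG2; 24 h dosing; mRNA induction quantified by RT-PCR plus capillary electrophoresis fluorescence; DMSO as negative control and baseline.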

Measured: AC50

Cellular tumor antigen p53 (Homo sapiens), sequence (P04637 whole entry, looked up): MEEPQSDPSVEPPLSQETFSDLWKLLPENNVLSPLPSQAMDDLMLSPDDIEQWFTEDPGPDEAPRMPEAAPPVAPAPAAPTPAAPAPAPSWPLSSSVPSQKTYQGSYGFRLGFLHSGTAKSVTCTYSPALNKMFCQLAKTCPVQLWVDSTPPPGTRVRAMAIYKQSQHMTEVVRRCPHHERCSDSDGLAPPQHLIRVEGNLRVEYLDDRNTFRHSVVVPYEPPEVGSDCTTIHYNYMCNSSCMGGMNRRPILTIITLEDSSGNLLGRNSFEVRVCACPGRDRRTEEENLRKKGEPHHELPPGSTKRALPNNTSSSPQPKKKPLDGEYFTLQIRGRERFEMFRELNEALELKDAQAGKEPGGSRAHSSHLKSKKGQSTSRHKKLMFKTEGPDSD
Nuclear receptor subfamily 4 group A member 2 (Homo sapiens), sequence (P43354 whole entry, looked up): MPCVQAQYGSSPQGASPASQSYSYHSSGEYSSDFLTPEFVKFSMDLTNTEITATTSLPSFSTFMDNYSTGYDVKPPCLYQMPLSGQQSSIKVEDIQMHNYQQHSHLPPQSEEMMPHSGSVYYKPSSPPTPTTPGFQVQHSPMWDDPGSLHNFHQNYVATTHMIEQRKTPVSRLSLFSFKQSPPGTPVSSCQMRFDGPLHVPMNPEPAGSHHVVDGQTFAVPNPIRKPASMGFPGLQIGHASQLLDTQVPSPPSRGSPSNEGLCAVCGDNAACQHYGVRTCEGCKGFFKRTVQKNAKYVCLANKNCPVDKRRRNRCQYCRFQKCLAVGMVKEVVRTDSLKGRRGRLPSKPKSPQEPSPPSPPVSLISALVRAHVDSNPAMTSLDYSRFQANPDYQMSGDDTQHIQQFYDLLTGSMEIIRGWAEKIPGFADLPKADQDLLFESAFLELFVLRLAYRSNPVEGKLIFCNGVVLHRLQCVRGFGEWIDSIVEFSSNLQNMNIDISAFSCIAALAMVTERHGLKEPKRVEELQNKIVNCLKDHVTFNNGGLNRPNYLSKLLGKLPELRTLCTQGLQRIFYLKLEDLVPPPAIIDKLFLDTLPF
Glucocorticoid receptor (Homo sapiens), sequence (P04150 whole entry, looked up): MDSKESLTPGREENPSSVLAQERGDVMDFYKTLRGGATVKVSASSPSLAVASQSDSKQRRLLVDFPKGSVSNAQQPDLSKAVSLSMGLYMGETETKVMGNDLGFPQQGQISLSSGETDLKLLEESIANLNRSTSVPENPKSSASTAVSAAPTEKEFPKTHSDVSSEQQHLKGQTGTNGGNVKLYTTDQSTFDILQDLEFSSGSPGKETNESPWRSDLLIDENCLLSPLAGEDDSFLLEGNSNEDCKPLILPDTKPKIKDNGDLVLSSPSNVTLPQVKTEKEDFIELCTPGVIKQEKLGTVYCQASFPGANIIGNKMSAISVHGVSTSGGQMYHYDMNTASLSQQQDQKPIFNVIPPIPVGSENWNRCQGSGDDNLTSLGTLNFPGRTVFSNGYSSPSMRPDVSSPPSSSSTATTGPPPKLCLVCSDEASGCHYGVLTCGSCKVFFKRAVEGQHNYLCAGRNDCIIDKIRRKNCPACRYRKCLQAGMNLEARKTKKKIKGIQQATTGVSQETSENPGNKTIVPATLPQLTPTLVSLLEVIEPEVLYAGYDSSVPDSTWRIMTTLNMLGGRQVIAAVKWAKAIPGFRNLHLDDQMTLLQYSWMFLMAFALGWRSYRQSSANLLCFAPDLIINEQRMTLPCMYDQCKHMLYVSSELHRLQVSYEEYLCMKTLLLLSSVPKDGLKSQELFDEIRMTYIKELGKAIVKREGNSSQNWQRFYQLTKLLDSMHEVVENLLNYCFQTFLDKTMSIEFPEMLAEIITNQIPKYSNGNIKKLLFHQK
Transcriptional activator Myb (Homo sapiens), sequence (P10242 whole entry, looked up): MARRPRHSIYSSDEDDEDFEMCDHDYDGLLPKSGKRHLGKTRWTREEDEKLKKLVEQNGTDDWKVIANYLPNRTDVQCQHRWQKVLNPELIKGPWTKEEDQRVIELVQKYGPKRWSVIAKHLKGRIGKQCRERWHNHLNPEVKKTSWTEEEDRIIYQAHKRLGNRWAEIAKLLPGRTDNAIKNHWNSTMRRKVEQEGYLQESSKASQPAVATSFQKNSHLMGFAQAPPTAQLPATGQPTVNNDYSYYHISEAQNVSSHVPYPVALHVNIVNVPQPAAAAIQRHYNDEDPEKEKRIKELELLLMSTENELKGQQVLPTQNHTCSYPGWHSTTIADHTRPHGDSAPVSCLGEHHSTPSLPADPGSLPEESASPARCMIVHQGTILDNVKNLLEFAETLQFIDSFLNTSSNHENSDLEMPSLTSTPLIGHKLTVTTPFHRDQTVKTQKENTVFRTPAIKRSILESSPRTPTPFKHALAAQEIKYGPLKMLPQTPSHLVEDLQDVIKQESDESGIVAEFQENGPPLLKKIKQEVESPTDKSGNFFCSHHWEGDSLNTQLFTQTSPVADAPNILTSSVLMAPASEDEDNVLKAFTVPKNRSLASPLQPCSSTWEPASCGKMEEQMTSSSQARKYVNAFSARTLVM
Bile acid receptor (Homo sapiens), sequence (Q96RI1 whole entry, looked up, the tested form may be a part): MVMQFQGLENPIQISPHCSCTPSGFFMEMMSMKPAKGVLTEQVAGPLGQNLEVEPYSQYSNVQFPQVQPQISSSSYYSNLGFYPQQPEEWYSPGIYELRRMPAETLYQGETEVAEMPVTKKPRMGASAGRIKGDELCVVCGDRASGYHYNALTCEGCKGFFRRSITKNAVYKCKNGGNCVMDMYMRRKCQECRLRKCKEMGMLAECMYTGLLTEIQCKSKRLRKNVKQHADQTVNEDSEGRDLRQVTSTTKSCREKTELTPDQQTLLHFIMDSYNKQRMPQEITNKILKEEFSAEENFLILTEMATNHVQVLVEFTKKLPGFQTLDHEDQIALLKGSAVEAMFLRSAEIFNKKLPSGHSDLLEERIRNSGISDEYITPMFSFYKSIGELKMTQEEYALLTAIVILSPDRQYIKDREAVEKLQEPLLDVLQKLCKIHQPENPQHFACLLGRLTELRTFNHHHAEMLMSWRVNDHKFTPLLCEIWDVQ
Oxysterols receptor LXR-alpha (Homo sapiens), sequence (Q13133 whole entry, looked up, the tested form may be a part): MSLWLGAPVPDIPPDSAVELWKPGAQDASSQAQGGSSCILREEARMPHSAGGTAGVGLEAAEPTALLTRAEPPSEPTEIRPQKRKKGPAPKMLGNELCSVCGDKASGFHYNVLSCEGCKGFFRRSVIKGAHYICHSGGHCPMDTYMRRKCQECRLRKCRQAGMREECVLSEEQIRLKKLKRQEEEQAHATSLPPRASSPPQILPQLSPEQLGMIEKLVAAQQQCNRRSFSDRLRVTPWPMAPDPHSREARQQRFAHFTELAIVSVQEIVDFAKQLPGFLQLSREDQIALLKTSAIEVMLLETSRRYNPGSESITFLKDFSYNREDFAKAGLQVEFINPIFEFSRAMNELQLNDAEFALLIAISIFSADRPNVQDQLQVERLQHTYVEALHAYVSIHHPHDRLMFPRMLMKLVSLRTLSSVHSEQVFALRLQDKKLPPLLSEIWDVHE
Myc proto-oncogene protein (Homo sapiens), sequence (P01106 whole entry, looked up): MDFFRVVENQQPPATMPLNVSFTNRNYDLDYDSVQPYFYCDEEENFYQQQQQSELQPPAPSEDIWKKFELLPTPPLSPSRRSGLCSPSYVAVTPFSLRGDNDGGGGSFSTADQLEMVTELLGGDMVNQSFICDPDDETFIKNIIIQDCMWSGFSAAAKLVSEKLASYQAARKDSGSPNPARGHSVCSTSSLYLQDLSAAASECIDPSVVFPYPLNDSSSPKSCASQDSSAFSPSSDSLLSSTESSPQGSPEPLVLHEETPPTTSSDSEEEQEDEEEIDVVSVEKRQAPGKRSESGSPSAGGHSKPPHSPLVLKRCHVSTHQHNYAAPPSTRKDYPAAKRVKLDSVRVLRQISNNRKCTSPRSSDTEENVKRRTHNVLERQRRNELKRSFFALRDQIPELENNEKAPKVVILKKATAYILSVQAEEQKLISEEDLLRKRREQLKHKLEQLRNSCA
Nuclear respiratory factor 1 (Homo sapiens), sequence (Q16656 whole entry, looked up): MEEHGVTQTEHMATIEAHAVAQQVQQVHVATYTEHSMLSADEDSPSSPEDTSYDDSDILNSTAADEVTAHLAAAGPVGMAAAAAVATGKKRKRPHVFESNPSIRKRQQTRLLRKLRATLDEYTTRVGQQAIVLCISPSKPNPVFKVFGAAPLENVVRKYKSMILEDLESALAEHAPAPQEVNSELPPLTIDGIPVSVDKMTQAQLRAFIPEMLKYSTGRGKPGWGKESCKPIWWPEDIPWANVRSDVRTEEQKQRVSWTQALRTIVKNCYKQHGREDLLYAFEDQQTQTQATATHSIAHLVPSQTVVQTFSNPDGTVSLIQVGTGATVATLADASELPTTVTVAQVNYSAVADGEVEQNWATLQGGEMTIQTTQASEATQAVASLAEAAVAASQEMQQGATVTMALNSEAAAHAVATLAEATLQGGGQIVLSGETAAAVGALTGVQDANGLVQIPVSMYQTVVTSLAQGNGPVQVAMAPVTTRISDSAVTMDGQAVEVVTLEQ
Hepatocyte nuclear factor 4-alpha (Homo sapiens), sequence (P41235 whole entry, looked up, the tested form may be a part): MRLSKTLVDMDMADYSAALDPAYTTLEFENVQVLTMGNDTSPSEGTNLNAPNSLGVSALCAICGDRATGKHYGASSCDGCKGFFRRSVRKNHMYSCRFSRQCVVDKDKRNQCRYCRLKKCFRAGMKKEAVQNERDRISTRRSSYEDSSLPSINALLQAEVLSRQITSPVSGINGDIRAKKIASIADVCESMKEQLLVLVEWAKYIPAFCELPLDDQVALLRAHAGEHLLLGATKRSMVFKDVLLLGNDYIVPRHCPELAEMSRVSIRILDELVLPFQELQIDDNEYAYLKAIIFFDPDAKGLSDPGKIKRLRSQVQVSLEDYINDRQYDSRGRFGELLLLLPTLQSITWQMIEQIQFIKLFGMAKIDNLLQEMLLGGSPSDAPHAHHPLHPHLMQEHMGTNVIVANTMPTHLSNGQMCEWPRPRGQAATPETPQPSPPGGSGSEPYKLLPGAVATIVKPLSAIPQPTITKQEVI

CC(O)CC(C)(C)O (stereo not given)
not listed: [17] | [18] | [19]
inactive: all other assays above

NC(=O)c1nc(-c2cccc(-c3cc(F)ccc3OCC(F)(F)C(F)(F)F)c2)n[nH]1
active: [5] 50.1 µM | [10] 8.83 µM | [11] 27.4 µM | [13] 29.7 µM | [14] 26.6 µM | [15] 35.7 µM | [16] 37 µM
inactive: [1] | [17] | [4] | [6] | [7] | [9] | [12]

CCOC(=O)O[C@H](C)OC(=O)c1ccc2c(c1)cc(C(=O)NC1CCN(C(C)C)CC1)n2Cc1cc(-c2ccc(Cl)s2)on1
active: [10] 9.33 µM | [13] 9.97 µM | [14] 6.09 µM | [15] 5.69 µM | [16] 8.87 µM
not listed: [2] | [3] | [4] | [5] | [19]
inactive: all other assays above

CC(=O)N1CCN(c2ccc(OC[C@H]3CO[C@](Cn4ccnc4)(c4ccc(Cl)cc4Cl)O3)cc2)CC1
active: [5] 43.7 µM | [10] 24 µM | [11] 9.69 µM | [13] 31.1 µM | [14] 29.8 µM | [16] 33.7 µM
not listed: [2] | [3] | [18] | [19]
inactive: all other assays above

CCN(Cc1cccnc1)C(=O)c1cccc(Cl)c1[C@]1(C)C(=O)N(Cc2ccc(OC)cc2OC)c2ccc(Cl)cc21
inactive: [1] | [19] | [4] | [6] | [7] | [9]
active: [17] 2.58 µM | [5] 8.74 µM | [10] 5.87 µM | [11] 2.6 µM | [12] 4.98 µM | [13] 9.45 µM | [14] 5.85 µM | [15] 7.09 µM | [16] 11.4 µM

Cc1occc1C(=O)Nc1ccc(C(=O)N2CCC(F)(F)/C(=C\C(=O)N3CCC(N4CCCCC4)CC3)c3ccccc32)cc1
active: [9] 18.5 µM | [10] 22 µM | [11] 49.6 µM
not listed: [5] | [8] | [17] | [18]
inactive: all other assays above

CN(C)C(=O)C1(N2CCCCC2)CCN(CC[C@@]2(c3ccc(Cl)c(Cl)c3)CN(C(=O)c3ccccc3)CCO2)CC1
active: [9] 0.62 µM | [10] 0.458 µM | [13] 33.1 µM | [14] 7.23 µM | [15] 29.5 µM | [16] 27.9 µM
not listed: [3] | [4] | [19]
inactive: all other assays above
